# TRb SRC2 PPI – disrupts binding of human TR beta to SRC2 | P10828 | TRbeta-SRC2 peptide binding, fluorescence polarization; receptor liganded with 1 µM T3 | Potency, µM (doses to about 106 µM), without a hit: at the highest dose activity change, negative = inhibition, most hits filed as inhibitors | 0.065% of 280,000 active | AID 1469;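 further: potency means the concentration at half of the fitted maximal effect; plate controls were bound peptide for no effect and peptide without receptor for full effect; nearly all actives have a fitted effect of over 50% in size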
# Target sequence (P10828 whole entry, looked up): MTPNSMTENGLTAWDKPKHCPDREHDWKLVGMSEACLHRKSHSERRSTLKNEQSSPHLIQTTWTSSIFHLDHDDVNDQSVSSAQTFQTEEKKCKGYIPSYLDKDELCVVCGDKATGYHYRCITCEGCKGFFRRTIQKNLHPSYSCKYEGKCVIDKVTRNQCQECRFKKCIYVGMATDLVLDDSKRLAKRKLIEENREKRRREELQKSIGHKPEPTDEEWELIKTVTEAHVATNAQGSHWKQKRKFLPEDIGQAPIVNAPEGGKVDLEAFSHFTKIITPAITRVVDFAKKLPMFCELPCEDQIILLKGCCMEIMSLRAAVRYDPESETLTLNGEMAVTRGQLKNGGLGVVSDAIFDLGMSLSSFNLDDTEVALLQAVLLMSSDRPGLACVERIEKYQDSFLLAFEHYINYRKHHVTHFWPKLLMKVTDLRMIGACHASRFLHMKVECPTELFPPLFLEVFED
#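 Human TRb ligand-binding domain (0.6 uM) is mixed with 20 nM Texas Red SRC2 peptide and 1 uM T3; after compound addition and 5 hr at ambient temperature, polarization is measured and normalized to unbound and bound controls.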
# Tau fibril FP – blocks human tau fibril formation measured by polarization; P10636; K18 P301L tau heparin fibrillization, Alexa594 FP, 6 h; Potency, µM (top dose mostly 57.7 µM), for the others: at the highest dose activity, negative = inhibition, most hits filed as inhibitors; 0.39% of 280,000 active; further: potency means the concentration at half of the fitted maximal effect; nearly all actives have a fitted effect of over 55% in size
# Target sequence (P10636 561-689 P618L limits assumed): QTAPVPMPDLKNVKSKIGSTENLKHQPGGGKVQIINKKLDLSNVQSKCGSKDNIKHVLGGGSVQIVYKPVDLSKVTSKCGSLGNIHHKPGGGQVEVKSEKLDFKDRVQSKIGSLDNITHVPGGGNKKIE
#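 K18 P301L tau (15 uM unlabeled/0.24 uM Alexa 594-labeled, final) + compound + heparin 20 uM final; 100 mM NaOAc pH 7; 6 hr 37 C; ThT 30 uM final added, 1 hr RT; FP ex 555/em 632 nm.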
# PNC assembly inh – perinucleolar compartment assembly inhibition. activity change (PNC), negative = inhibition, % at 10 µM. PC3M PTB-GFP, PNC prevalence imaging, 16 h; stronger effect = lower value. 3.1% of 140,000 active;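 active means readout at or below -70, meaning at least 70% loss of cells showing the perinucleolar compartment, a nuclear body marking cancer cells; inconclusive means readout between -30 and a set limit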;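 further: plate controls were DMSO wells for no effect and camptothecin positive control wells for full effect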
#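 Compounds are pinned in duplicate onto adhered PC3M cells stably expressing GFP-tagged PTB and incubated 16 h at 37 C. Cells are then fixed, nuclei stained with Hoechst, and PNC-positive cells counted.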
# Tau fluor counter – counter-screen for tau fibril formation inhibitors. tau K18 P301L Alexa594 fluorescence, heparin fibrillization. Potency, µM (series often up to 57.7 µM), for the others: at the top dose activity change, negative = decrease. 0.93% of 280,000 active. AID 1463; further: potency means the concentration at half of the fitted maximal effect; nearly all actives have a fitted effect of over 55% in size
#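 Human tau K18 P301L (15 uM unlabeled, 0.24 uM Alexa 594-labeled) in 100 mM sodium acetate pH 7 with 20 uM heparin, 6 hr at 37 C. ThT 30 uM added, 1 hr ambient; Alexa 594 FP and total fluorescence read at 555/632 nm.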
# Tau ThT inhib – inhibitors of human tau fibril formation, thioflavin T binding; Potency, µM (doses to about 57.4 µM), without a hit: top-dose activity, negative = inhibition, hits mostly inhibitors; 2.1% of 270,000 active; P10636; recombinant tau K18 P301L (four-repeat tau fragment), heparin-induced fibrillization, ThT fluorescence; further: potency means the concentration at half of the fitted maximal effect; nearly all actives have a fitted effect of over 55% in size
#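 Tau K18 P301L fragment (15 uM unlabeled plus 0.24 uM Alexa 594-labeled) in 100 mM sodium acetate pH 7 with compound, fibrillization induced by 20 uM heparin for 6 hr at 37 C. Thioflavin T (30 uM) added, fluorescence read after 1 hr (ex 450, em 510 nm).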
# TR SRC2 fluor cs – Texas Red fluorescence interference in TRb-SRC2 counter-screen | 0.29% of 280,000 active | Potency, µM (doses to about 106 µM), without a hit: top-dose fluorescence change, negative = quenching | TRb/SRC2 Texas Red total fluorescence interference | AID 1479; active means well fitted curve in either direction with a large enough effect; inconclusive means small, poorly fitted or top-dose-only effect; further: potency means the concentration at half of the fitted maximal effect
#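 Human TRβ ligand-binding domain (0.6 uM) and Texas Red SRC2 peptide (20 nM) in Tris buffer with 1 uM T3 and 5% DMSO were incubated with pinned compound for 5 hr at ambient temperature. Total fluorescence was computed as S + 2P (555/632 nm).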
# The depositor's hits bear a star; ? = inconclusive; . = no result shown; [ ] = dose if it differs, or a comment. The list is not random: actives were taken first. Their share in the collection is about 4.6%. Unless noted, the call rests on the fitted dose curve; in most records, active means well fitted curve in the direction sought with a large enough effect; inconclusive means small, poorly fitted or top-dose-only effect, or another doubt; inactive means no such curve, though single readings can be large; an effect the other way counts as inactive or inconclusive. Unless noted, on the % scale 0 is the no-effect control and ±100 the full control effect.
SMILES,TRb SRC2 PPI,Tau fibril FP,PNC assembly inh,Tau fluor counter,Tau ThT inhib,TR SRC2 fluor cs
O=C(Nc1ccc2c(c1)OCO2)c1ccc(N2CCCC2)c([N+](=O)[O-])c1,-5.8%,17.3%,96.0,?,12.6µM*,-3.5%
CCc1ccccc1NS(=O)(=O)c1ccc2[nH]cc(C(=O)NC3CCCC3)c(=O)c2c1,-3.5%,12.6µM*,21.0,?,6.5%,-0.7%
COc1ccc(NCC(=O)N/N=C/c2cc([N+](=O)[O-])ccc2N2CCCC2)cc1,5.0%,18.0%,.,?,11.2µM*,-5.6%
O=C(CN1CCN(c2ccc(F)cc2)CC1)NCC1CCCO1 (stereo not given),0.0%,-9.5%,14.4,-5.3%,-5.6%,-4.7%
COc1ccc(C(=O)NCc2cn3c(C)csc3n2)cc1OC,-5.6%,1.3%,-100.0*,2.2%,-0.3%,-1.7%
CCOC(=O)c1[nH]c2ccccc2c1NC(=O)c1ccccc1OCC,-1.7%,6.5%,.,14.1µM*[quencher],?,-4.5%
CC1CCN(CC(O)COCCOc2ccc(Br)cc2)CC1 (stereo not given),-9.8%,6.3%,-12.1,3.7%,3.6%,-0.5%
CCCn1c2c(c(O)c(C(=O)NC)c1=O)CCCC2,-1.3%,6.2%,196.1,7.3%,3.1%,-3.0%
CC1=NN(c2ccccc2)C(=O)/C1=C/N(C)C,-15.7%,-11.9%,.,-5.0%,-8.9%,-2.0%
COc1ccc(-c2nc(-c3ccccc3)c(-c3cc([N+](=O)[O-])ccc3C)[nH]2)cc1O,-0.4%,3.8%,?,14.1µM*[quencher],?,-4.6%
CN(C)c1ccc(/C=N/NC(=O)c2cc(=O)[nH]c3ccccc23)cc1,2.1%,6.5%,.,-1.0%,-11.6%,2.1%
CCC(=O)NCCCNc1nc2c(C)cccc2cc1C#N,4.0%,-5.4%,.,6.0%,0.7%,-2.2%
COc1cc(NC(=O)c2cccc(C)c2)c(Cl)cc1[N+](=O)[O-],-3.2%,?,9.5,0.9%,-0.4%,-0.7%
CC(C)Nc1ccc(Nc2ccnc3cc4ccccc4cc23)cc1,3.0%,-2.9%,.,17.8µM*[quencher],5.01µM*,-1.7%
CC1(C)CC(=O)C2=C(C1)N(c1ccc(Cl)cc1)C(=O)C2(O)C(F)(F)F (stereo not given),-8.8%,-2.5%,?,-2.8%,-1.4%,0.1%
CCOc1ccccc1Nc1cc(-c2ccccc2)nc(C)n1,-2.8%,2.2%,.,-18.5%,-11.0%,3.9%
CCOc1ccc(NC(=O)c2c(NCc3cccnc3)sc3c2CCC(C)C3)cc1 (stereo not given),-7.1%,-10.8%,.,?,15.8µM*,-15.8%
CC(=O)c1c(C)[nH]c(C(=O)OCC(=O)Nc2ncc(Cl)c(C)c2Cl)c1C,-9.0%,-3.5%,-100.0*,-18.1%,?,3.9%
Cc1cc(C)n(-c2ccn(Cc3ccc(Cl)cc3Cl)c(=O)n2)n1,-16.3%,-1.3%,27.9,-3.6%,-4.4%,-1.0%
COc1ccc(-c2cc(C(F)(F)F)c3c(n2)sc2c(O)cc(=O)[nH]c23)c(OC)c1,-2.1%,-1.1%,6.6,-21.2%,14.1µM*,-0.2%
CCOC(=O)CSc1nc2ccccc2c(=O)[nH]1,-10.3%,-6.2%,37.6,4.8%,-0.1%,-4.8%
S=C(NCc1ccccc1)NNc1nc2ccccc2[nH]1,3.2%,?,.,?,28.2µM*,-2.0%
Cc1nc(Nc2ccc(C(=O)O)cc2)nc(Nc2ccc(C(=O)O)cc2)c1[N+](=O)[O-],-4.6%,0.4%,.,-7.7%,?,-6.6%
COCCN(Cc1cccs1)S(=O)(=O)c1cc(-c2cc(C)no2)ccc1C,6.0%,3.6%,.,-25.3%,-6.0%,-5.1%
O=C(C1CCC(Cn2c(=O)[nH]c3ccccc3c2=O)CC1)N1CCN(c2ccccc2)CC1 (stereo not given),5.9%,-5.2%,27.2,-16.5%,-18.1%,0.0%
SMILES,TRb SRC2 PPI,Tau fibril FP,PNC assembly inh,Tau fluor counter,Tau ThT inhib,TR SRC2 fluor cs
O=C1CCc2cc(S(=O)(=O)N3CCC(C(=O)NCCC4=CCCCC4)CC3)ccc2N1,-3.2%,-4.8%,?,-14.2%,-13.5%,0.0%
CCOc1ccccc1NC(=O)c1nn(C)c2c1CSc1ccccc1-2,-3.2%,-4.8%,.,11.2µM*[quencher],?,-3.0%
Cc1ccc(/C=C2\C(=O)Nc3ccccc32)o1,-13.2%[53 µM],-3.5%,-8.4,0.8%,5.4%,0.112µM*[quencher]
COc1cc(/C=N/NC(=O)/C(=C\c2ccc([N+](=O)[O-])cc2)NC(=O)c2ccccc2)cc(OC)c1O,-8.3%,15.4%,11.6,?,28.2µM*,-4.0%
Cc1ccc(C(=O)/C=C/c2cn(CC(O)CN3CCOCC3)c3ccccc23)cc1 (stereo not given),9.4%,5.8%,-24.1,-22.7%,?,-2.7%
CCOC(=O)/C=C(C)\C=C\c1c[nH]c2ccccc12,7.7%,15.3%,.,14.1µM*[quencher],?,-2.8%
NNc1cc([N+](=O)[O-])cc2c1C(=O)N(Cc1ccccc1)S2=O (stereo not given),-9.9%,?,.,-26.3%,25.1µM*,-4.3%
COc1nnnc2c1sc1nc(N3CCOCC3)c3c(c12)CC(C)(C)OC3,11.3%,-1.4%,11.4,-5.0%,-5.0%,0.0%
O=C(C1=C[C@@H]2[C@H]3C(=O)N(c4ccccc4)C(=O)[C@H]3[C@@H](C(=O)c3ccc(Cl)cc3)N2C=C1)c1ccccc1,8.0%,?,-26.9,?,14.1µM*,0.7%
CCCOc1ccccc1C1CC(=O)Nc2cc3c(cc21)OCCO3 (stereo not given),-15.8%,3.3%,-115.7*,-2.1%,-6.6%,-5.0%
CCOC(=O)C1=C(c2ccccc2)N2CCS(=O)(=O)N=C2S1,-0.3%,1.2%,-83.3*,-0.6%,-6.3%,-3.0%
O=C(N/N=C/c1ccc(N2CCOCC2)o1)c1cccc(C(F)(F)F)c1,-2.6%,-2.4%,-100.0*,-5.3%,?,-0.7%
Cc1ccc(NC(=O)C(=O)NNC(=O)c2cccs2)cc1,6.4%,-0.5%,.,-1.4%,-15.3%,-1.1%
Cc1cccc(N2CCN(CC(O)COCc3cccs3)CC2)c1C (stereo not given),8.7%,4.5%,-115.2*,-9.3%,-9.8%,-0.4%
COc1cccc(-c2ccc3c(N)c(C(=O)c4ccc(Cl)cc4)sc3n2)c1,6.1%,?,.,2.82µM*[quencher],4.47µM*,-3.6%
C=CCN1C(=O)C(CC(=O)O)SC1=Nc1cccc([N+](=O)[O-])c1 (stereo not given),-14.1%,-11.5%,.,0.2%,2.2%,-1.4%
CC(=O)Nc1ccc(C(=O)NNS(=O)(=O)c2ccc(C)cc2)cc1,-1.5%,1.1%,.,11.5%,7.8%,-4.1%
